{
  "source": "PubChem BioAssay AID1053126",
  "about": "(Broad Institute, 2014)",
  "note": "Entries with a potency or affinity are not part of this list. A number with no mark means an inactive call.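 The calls were made as follows: active = cell killing with a fitted half-effect concentration at or below twice the top valid dose; inconclusive = flat curve with 30 to 70 percent drop, or poor fit; inactive = the rest.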",
  "data": [
    {"test": "viability loss in HEK293T kidney cells – cell-based, ATP luminescence, cherry-pick, set 6, cytotoxicity control, dose response (AID 1053126);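 also: 0% = neutral control wells and -100% = mitoxantrone 10 µM positive control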", "conditions": "CellTiter-Glo ATP luminescence, 72 h; series mostly up to 26 µM; activity change, negative = cytotoxicity: at the top concentration", "units": {"activity change, negative = cytotoxicity": "%"}, "values": [
      {"smiles": "COc1ccccc1OCc1ccc(C(=O)N(C)c2ccccc2)o1", "activity change, negative = cytotoxicity": 23.6},
      {"smiles": "O=C1CCc2cc(S(=O)(=O)NC(Cc3ccccc3)C(=O)NCCC3=CCCCC3)ccc2N1", "note": "(configuration not stated)", "activity change, negative = cytotoxicity": 8.41},
      {"smiles": "NC(=O)c1c(NC(=O)Cc2ccccc2)sc2c1CCN(Cc1ccccc1)C2", "activity change, negative = cytotoxicity": -10.5},
      {"smiles": "Cc1ccc(-n2nnnc2CNC(=O)C(=O)c2c[nH]c3ccccc23)cc1C", "activity change, negative = cytotoxicity": 2.11},
      {"smiles": "CCOCCCNc1c(CC)c(C)c(C#N)c2nc3ccccc3n12", "activity change, negative = cytotoxicity": -2.89},
      {"smiles": "COc1ccc(NC(=O)C2CCC(CNS(=O)(=O)c3cccs3)CC2)cc1", "note": "(configuration not stated)", "activity change, negative = cytotoxicity": -11.5},
      {"smiles": "COCCCn1c(=N)c(C(=O)NC2CCCCC2)cc2c(=O)n3ccccc3nc21", "activity change, negative = cytotoxicity": 22.6},
      {"smiles": "Nc1cccc2c1C(=O)N(c1ccccc1)C2=O", "activity change, negative = cytotoxicity": -15.3},
      {"smiles": "Cc1cccn2c(=O)c3cc(C(=O)NCc4ccco4)c(=N)n(CCc4ccccc4)c3nc12", "activity change, negative = cytotoxicity": -5.68},
      {"smiles": "COc1ccccc1/C=N/Nc1nc(C)cc(=O)[nH]1", "activity change, negative = cytotoxicity": -8.08},
      {"smiles": "COCCNC(=O)c1cc2c(=O)n3cccc(C)c3nc2n(Cc2ccncc2)c1=N", "activity change, negative = cytotoxicity": -15.1},
      {"smiles": "C=CCn1c(=N)c(C#N)cc2c(=O)n3ccccc3nc21", "activity change, negative = cytotoxicity": -9.32},
      {"smiles": "O=[N+]([O-])c1cccc(-c2n[nH]c(=S)n2-c2ccc(Br)cc2)c1", "activity change, negative = cytotoxicity": 12.7},
      {"smiles": "O=C(O)[C@@H]1CCCN1S(=O)(=O)c1cccc(S(=O)(=O)N2CCC[C@H]2C(=O)O)c1", "activity change, negative = cytotoxicity": -7.09},
      {"smiles": "Cc1cccn2c(=O)c3cc(C(N)=S)c(=N)n(CCCOC(C)C)c3nc12", "activity change, negative = cytotoxicity": -7.65},
      {"smiles": "CCC(C)n1c(=N)c(C#N)cc2c(=O)n3cc(C)ccc3nc21", "note": "(configuration not stated)", "activity change, negative = cytotoxicity": 5.65},
      {"smiles": "CC(C)N1CCc2c(sc(NC(=O)Cc3ccccc3)c2C#N)C1", "activity change, negative = cytotoxicity": 49.6}
    ]}
  ]
}
